In PubChem BioAssay AID1159580 (chemical genetic matrix, 2015):
Several values for one entry are separate records, joined by “and”; a condition that tells them apart may be missing. Equal entries are not always repeated. About 2,000 (36%) of roughly 5,500 compounds were called active. Another 18% or so got no clear call; they are omitted. Cut-off read from the data, not from the text of the source: active = normalized growth mostly below about 0.91 (no sharp cut-off); inconclusive = no clear call, values can overlap the other calls; inactive = mostly above about 0.92. The list shows a part of the results.

Experiment: chemical genetic growth profiling, strain panel (AID 1159580);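 note: tested at 20 µM; growth read once vehicle control cultures reached saturation at 30 °C; 1 = growth at the plate median or of vehicle wells; lower values mean less growth of the strain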
Settings: S. cerevisiae deletion strains, growth OD

Measured: normalized growth

CO/N=C(\C(=O)N[C@@H]1C(=O)N2C(C(=O)O)=C(CSc3nc(=O)c(O)nn3C)CS[C@H]12)c1csc(N)n1
inactive: locus YAL021C, strain ccr4, stronger effect = lower value 0.982 | locus YAL026C, strain drs2, stronger effect = lower value 0.974 | locus YAL030W, strain snc1, stronger effect = lower value 0.984 | locus YBL061C, strain skt5, stronger effect = lower value 0.966 | locus YBR009C, strain hhf1, stronger effect = lower value 0.985 | locus YBR021W, strain FUR4, stronger effect = lower value 1.03 | locus YBR023C, strain chs3, stronger effect = lower value 0.979 | locus YBR171W, strain sec66, stronger effect = lower value 0.96 | locus YBR229C, strain ROT2, stronger effect = lower value 0.999 | locus YBR231C, strain swc5, stronger effect = lower value 0.975 | locus YBR279W, strain paf1, stronger effect = lower value 0.959 | locus YCL011C, strain gbp2, stronger effect = lower value 0.958 | locus YCL016C, strain dcc1, stronger effect = lower value 0.976 | locus YCL029C, strain bik1, stronger effect = lower value 0.986 | locus YCL061C, strain MRC1, stronger effect = lower value 0.969 | locus YCL069W, strain vba3, stronger effect = lower value 0.986 | locus YCR088W, strain abp1, stronger effect = lower value 0.962 | locus YDL005C, strain med2, stronger effect = lower value 0.984 | locus YDL035C, strain GPR1, stronger effect = lower value 0.982 | locus YDL040C, strain nat1, stronger effect = lower value 0.973 | locus YDL074C, strain BRE1, stronger effect = lower value 1.03 | locus YDL101C, strain DUN1, stronger effect = lower value 0.996 | locus YDL134C, strain PPH21, stronger effect = lower value 1 | locus YDL185W, strain tfp1, stronger effect = lower value 0.946 | locus YDL192W, strain arf1, stronger effect = lower value 0.984 | locus YDR001C, strain nth1, stronger effect = lower value 0.959 | locus YDR069C, strain doa4, stronger effect = lower value 1 | locus YDR101C, strain arx1, stronger effect = lower value 1.02 | locus YDR137W, strain rgp1, stronger effect = lower value 0.968 | locus YDR159W, strain sac3, stronger effect = lower value 0.921 | locus YDR162C, strain NBP2, stronger effect = lower value 0.97 | locus YDR195W, strain ref2 1.01 | locus YDR297W, strain sur2, stronger effect = lower value 0.98 | locus YDR318W, strain mcm21, stronger effect = lower value 0.982 | locus YDR334W, strain swr1, stronger effect = lower value 0.931 | locus YDR335W, strain msn5, stronger effect = lower value 0.966 | locus YDR388W, stronger effect = lower value 0.981 | locus YDR392W, strain spt3, stronger effect = lower value 0.968 | locus YDR502C, strain sam2, stronger effect = lower value 1.01 | locus YEL003W, strain gim4, stronger effect = lower value 0.972 | locus YEL037C, strain rad23, stronger effect = lower value 0.969 | locus YEL061C, strain CIN8 (second series), stronger effect = lower value 0.947 | locus YEL061C, strain CIN8, stronger effect = lower value 1 | locus YER015W, strain faa2, stronger effect = lower value 0.977 | locus YER016W, strain bim1, stronger effect = lower value 0.976 | locus YER110C, stronger effect = lower value 0.974 | locus YER111C, strain swi4, stronger effect = lower value 0.979 | locus YER155C, strain BEM2 (second series), stronger effect = lower value 0.959 | locus YER155C, strain BEM2, stronger effect = lower value 1.01 | locus YER167W, strain BCK2, stronger effect = lower value 0.988 | locus YFR010W, strain ubp6, stronger effect = lower value 0.959 | locus YGL078C, strain dbp3, stronger effect = lower value 0.992 | locus YGL086W, strain mad1, stronger effect = lower value 1.03 | locus YGL167C, strain pmr1, stronger effect = lower value 0.956 | locus YGL173C, strain kem1, stronger effect = lower value 0.975 | locus YGL227W, strain vid30, stronger effect = lower value 0.977 | locus YGL240W, strain doc1, stronger effect = lower value 0.975 | locus YGL248W, strain PDE1, stronger effect = lower value 1 | locus YGL253W, strain hxk2, stronger effect = lower value 0.981 | locus YGR135W, strain pre9, stronger effect = lower value 0.948 | locus YGR252W, strain gcn5, stronger effect = lower value 1.02 | locus YHR027C, strain rpn1, stronger effect = lower value 0.978 | locus YHR030C, strain SLT2, stronger effect = lower value 0.988 and 1.01 | locus YHR079C, strain IRE1 (second series), stronger effect = lower value 0.966 | locus YHR079C, strain IRE1, stronger effect = lower value 1.01 | locus YHR094C, strain hxt1, stronger effect = lower value 0.976 | locus YHR129C, strain ARP1, stronger effect = lower value 0.992 | locus YHR142W, strain chs7, stronger effect = lower value 0.982 | locus YHR200W, strain rpn10, stronger effect = lower value 0.984 | locus YIL066C, strain RNR3, stronger effect = lower value 1.02 | locus YIL073C, strain SPO22, stronger effect = lower value 0.941 | locus YIL125W, strain kgd1, stronger effect = lower value 0.985 | locus YIR030C, strain dcg1, stronger effect = lower value 0.961 | locus YJL092W, strain hpr5, stronger effect = lower value 0.975 | locus YJL095W, strain BCK1 (second series), stronger effect = lower value 0.966 | locus YJL095W, strain BCK1, stronger effect = lower value 1.02 and 0.999 | locus YJL115W, strain asf1, stronger effect = lower value 0.952 | locus YJL129C, strain trk1, stronger effect = lower value 0.958 | locus YJL134W, strain LCB3, stronger effect = lower value 0.993 | locus YJL154C, strain vps35, stronger effect = lower value 0.954 | locus YJL164C, strain tpk1, stronger effect = lower value 0.992 | locus YJL166W, strain qcr8, stronger effect = lower value 0.981 | locus YJL168C, strain set2, stronger effect = lower value 0.998 | locus YJL187C, strain SWE1 (second series), stronger effect = lower value 1.01 | locus YJR043C, strain POL32, stronger effect = lower value 1.03 | locus YJR066W, strain TOR1, stronger effect = lower value 0.965 | locus YJR075W, strain HOC1, stronger effect = lower value 0.994 | locus YKL009W, strain mrt4, stronger effect = lower value 0.974 | locus YKL068W, stronger effect = lower value 0.974 | locus YKL085W, strain MDH1 (second series), stronger effect = lower value 0.984 | locus YKL085W, strain MDH1, stronger effect = lower value 0.984 | locus YKL160W, strain elf1, stronger effect = lower value 0.968 | locus YKL190W, strain CNB1, stronger effect = lower value 0.992 | locus YKR001C, strain vps1, stronger effect = lower value 0.993 | locus YKR026C, strain gcn3, stronger effect = lower value 0.974 | locus YKR091W, strain srl3, stronger effect = lower value 0.982 | locus YLL001W, strain dnm1, stronger effect = lower value 0.965 | locus YLL026W, stronger effect = lower value 0.986 | locus YLL041C, strain sdh2, stronger effect = lower value 0.949 | locus YLR027C, strain aat2, stronger effect = lower value 0.971 | locus YLR039C, strain RIC1, stronger effect = lower value 0.988 | locus YLR058C, strain SHM2, stronger effect = lower value 0.994 | locus YLR102C, strain apc9, stronger effect = lower value 0.985 | locus YLR113W, strain HOG1, stronger effect = lower value 1.04 | locus YLR221C, strain rsa3, stronger effect = lower value 0.969 | locus YLR258W, strain gsy2, stronger effect = lower value 0.957 | locus YLR262C, strain YPT6 (second series), stronger effect = lower value 0.947 | locus YLR262C, strain YPT6, stronger effect = lower value 0.982 | locus YLR268W, strain sec22, stronger effect = lower value 0.992 | locus YLR320W, strain mms22, stronger effect = lower value 0.97 | locus YLR330W, strain CHS5, stronger effect = lower value 0.983 | locus YLR342W, strain FKS1 (second series), stronger effect = lower value 0.985 | locus YLR342W, strain FKS1, stronger effect = lower value 0.983 | locus YLR357W, strain rsc2, stronger effect = lower value 0.893 | locus YLR370C, strain arc18, stronger effect = lower value 0.971 | locus YLR371W, strain rom2, stronger effect = lower value 0.979 | locus YLR384C, strain iki3, stronger effect = lower value 0.967 | locus YLR418C, strain cdc73, stronger effect = lower value 0.994 | locus YML016C, strain PPZ1, stronger effect = lower value 0.996 | locus YML032C, strain rad52, stronger effect = lower value 1.02 | locus YML120C, strain ndi1, stronger effect = lower value 0.986 | locus YML124C, strain tub3, stronger effect = lower value 0.989 | locus YMR058W, strain fet3, stronger effect = lower value 0.969 | locus YMR078C, strain ctf18, stronger effect = lower value 0.964 | locus YMR125W, strain sto1, stronger effect = lower value 0.958 | locus YMR129W, stronger effect = lower value 0.996 | locus YMR205C, strain PFK2, stronger effect = lower value 0.968 | locus YMR223W, strain ubp8, stronger effect = lower value 0.96 | locus YMR231W, strain pep5, stronger effect = lower value 0.977 | locus YMR263W, strain SAP30, stronger effect = lower value 1.01 | locus YMR307W, strain GAS1, stronger effect = lower value 0.981 | locus YNL067W, strain RPL9B, stronger effect = lower value 1.02 | locus YNL071W, strain lat1, stronger effect = lower value 0.956 | locus YNL183C, strain NPR1, stronger effect = lower value 0.96 | locus YNL209W, strain ssb2, stronger effect = lower value 0.961 | locus YNL233W, strain BNI4, stronger effect = lower value 1.03 | locus YNL248C, strain rpa49, stronger effect = lower value 0.924 | locus YNL250W, strain rad50, stronger effect = lower value 0.951 | locus YNL271C, strain bni1, stronger effect = lower value 0.992 | locus YNL298W, strain CLA4, stronger effect = lower value 0.969 | locus YNL307C, strain MCK1, stronger effect = lower value 0.987 | locus YNL322C, strain KRE1 (second series), stronger effect = lower value 0.978 | locus YNR049C, strain mso1, stronger effect = lower value 0.97 | locus YNR052C, strain pop2, stronger effect = lower value 0.986 | locus YOL006C, strain TOP1, stronger effect = lower value 1.11 | locus YOL012C, strain htz1 0.913 | locus YOL147C, strain pex11, stronger effect = lower value 0.972 | locus YOR001W, strain rrp6, stronger effect = lower value 0.963 | locus YOR061W, strain CKA2, stronger effect = lower value 0.998 | locus YOR069W, strain VPS5, stronger effect = lower value 0.988 | locus YOR070C, strain gyp1, stronger effect = lower value 0.977 | locus YOR080W, strain dia2, stronger effect = lower value 0.971 | locus YOR083W, strain WHI5, stronger effect = lower value 0.981 | locus YOR106W, strain vam3, stronger effect = lower value 0.933 | locus YOR136W, strain idh2, stronger effect = lower value 0.994 | locus YOR144C, strain elg1, stronger effect = lower value 0.993 | locus YOR184W, strain ser1, stronger effect = lower value 0.974 | locus YOR231W, strain MKK1, stronger effect = lower value 1.04 | locus YOR265W, strain rbl2, stronger effect = lower value 0.976 | locus YOR270C, strain vph1, stronger effect = lower value 0.947 | locus YOR290C, strain snf2, stronger effect = lower value 0.962 | locus YOR316C, strain cot1, stronger effect = lower value 0.982 | locus YPL051W, strain arl3, stronger effect = lower value 0.964 | locus YPL055C, strain LGE1, stronger effect = lower value 1.07 | locus YPL078C, strain atp4, stronger effect = lower value 0.991 | locus YPL106C, strain sse1, stronger effect = lower value 0.917 | locus YPL240C, strain hsp82, stronger effect = lower value 0.975 | locus YPL241C, strain CIN2, stronger effect = lower value 0.982 | locus YPL256C, strain CLN2, stronger effect = lower value 1.02 | locus YPR119W, strain clb2, stronger effect = lower value 0.988 | locus YPR141C, strain kar3, stronger effect = lower value 0.995 | locus YPR163C, strain tif3, stronger effect = lower value 0.968 | locus YPR167C, strain met16, stronger effect = lower value 0.976 | strain wtn01, stronger effect = lower value 0.981
active: locus YHR013C, strain ard1, stronger effect = lower value 1.2 [resistant]
